Screen size: about 300,000 compounds; about 480 (0.16%) were called active.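 The calls were made as follows: active = inhibition over 29.93%, a cutoff 3 SD above the screen mean, later confirmed by dose response; inconclusive = inhibition over 29.93% but no dose response follow-up; inactive = inhibition at most 29.93% or unconfirmed.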 Only a sample is shown. Measured potencies and affinities stand elsewhere.
Test: PhoP-dependent GFP reporter repression – Salmonella Typhimurium, primary screen (AID 1863);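 also: 0% = low Mg2+ inducing control and 100% = high Mg2+ repressing control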
Settings: S. Typhimurium PhoP-regulated promoter GFP reporter, 4 h; at 50 µM; hits give high values

inhibition, inactive:
C=CCN(c1ccc(C(=O)NCCCn2ccnc2)cc1)S(C)(=O)=O 0.81%
Cc1ccc2c(=O)c(C(=O)c3ccc(F)cc3)cn(CC(=O)NCc3ccco3)c2n1 -4.56%
CCOC(=O)c1c(NC(=O)COC(=O)c2ccccn2)sc(C(=O)N(C)C)c1C 2.57%
C/C(=N\NC(=O)c1ccccc1Cl)c1ccccn1 5.97%
C/C(=N\NC(=O)c1cc(Br)ccc1O)c1ccccn1 3.69%
COc1ccc(CC(=S)NCCc2ccccc2)cc1 -4.36%
O=C(NC1CCCC1)C(c1ccccn1)N(Cc1ccc(F)cc1)C(=O)c1csnn1 (configuration not stated) 0.43%
CCCCn1nnnc1NCc1cc(OC)c(OC)cc1OC 35.9%
COc1cc2ccc3c(CCN(C)C)cc(OC)c(OC)c3c2cc1OC -2.35%
CC(=O)Oc1ccc(OC(C)=O)c(SCCCCCCl)c1 -1.06%
CCCCCCSc1cc(-c2nc3ccc(Cl)cn3c2NCCCC)ccc1OC -3.84%
O=C(Nc1ccc(S(=O)(=O)N2CCc3ccccc3C2)cc1)C1CCCO1 (configuration not stated) 13.2%
CCCCCn1c(CCNC(=O)c2cccs2)nc2ccccc21 11.2%
COc1ccccc1C(=O)OCc1ccc2sc(C)nc2c1 5.75%
C=CCNc1nc(Cl)nc(Nc2ccc([N+](=O)[O-])cc2)n1 13.8%
CC(C)c1cc(=O)n2[nH]c(SCc3ccccc3Cl)nc2n1 -7.54%
CCCOc1ccc(C(=O)NCCC(=O)NCCCC(=O)O)cc1 8.01%
CN(C)C/C(Cl)=C(\Cl)c1ccccc1 4.69%
COC(=O)c1c(NC(=O)c2ccco2)sc2c1CCN(C(C)C)C2 3.8%
CC(C)N1CCc2c(sc(NC(=O)c3ccc([N+](=O)[O-])o3)c2C(N)=O)C1 18%
NC(=O)c1c(NC(=O)c2ccc([N+](=O)[O-])o2)sc2c1CCCC2 -3.86%
CN1CCc2c(sc(NC(=O)c3ccco3)c2C(N)=O)C1 -4.37%
CC(C)(C)c1ccc(C(=O)N2CCN(C(=O)c3ccco3)CC2)cc1 1.4%
Cc1nn(-c2ccccc2)c(N2CCCC2)c1C=O -1.38%
O=S(=O)(c1ccccc1)c1nc(-c2ccco2)oc1NCCCn1ccnc1 5.16%
CC(C)N(C(=O)COC(=O)[C@@H]1CC(O)CN1S(=O)(=O)c1ccc(C(C)(C)C)cc1)C(C)C (some centres not stated) 0.76%
CC(=O)C[C@H]1c2cc(C(F)(F)F)ccc2S(=O)(=O)N1c1ccc(N(C)C)cc1 -9.83%

Source: PubChem BioAssay AID1863 (Southern Research Specialized Biocontainment Screening …, 2009)
